Assays:
Experiment in all cases: DAPPL (digital affinity profiling via proximity ligation, sequencing); 10 mM Tris-HCl pH 7.5, 50 mM NaCl, 1 mM DTT, 4% glycerol, room temperature, 30 min; GST-TFs on glutathione beads, 16-mer random dsDNA library, 0.1% formaldehyde crosslink after washing; high values mean tight binding
FLI1 = biological target: T1, FLI1 (Homo sapiens, UniProt Q01543 1-452); conditions: protein: recombinant; tags: N-terminal GST; dsDNA, one strand shown
T1 sequence: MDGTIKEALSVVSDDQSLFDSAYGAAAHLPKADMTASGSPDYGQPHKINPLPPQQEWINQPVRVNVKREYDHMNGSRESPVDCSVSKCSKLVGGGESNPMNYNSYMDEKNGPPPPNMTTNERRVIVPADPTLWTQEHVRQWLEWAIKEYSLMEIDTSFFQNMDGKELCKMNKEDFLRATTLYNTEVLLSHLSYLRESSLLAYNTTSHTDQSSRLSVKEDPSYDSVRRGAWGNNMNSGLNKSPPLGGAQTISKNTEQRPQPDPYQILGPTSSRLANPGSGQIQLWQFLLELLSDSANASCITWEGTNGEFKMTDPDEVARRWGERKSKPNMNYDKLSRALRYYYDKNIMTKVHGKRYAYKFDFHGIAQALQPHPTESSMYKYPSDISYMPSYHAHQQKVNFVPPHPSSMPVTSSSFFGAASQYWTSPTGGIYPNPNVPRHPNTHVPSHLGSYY
Outline: (§1)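 Pools of DNA-barcoded human transcription factors, expressed in yeast as GST fusions on glutathione beads and combined with a tag-only sample, were incubated with 200 nmole of a 16-mer random double-stranded DNA library. Incubation took 30 min at room temperature in Tris/NaCl/DTT/glycerol buffer and was followed by washing, 0.1% formaldehyde crosslinking, proximity ligation (BsaI/T4 ligase, 1 h, 37 °C), PCR amplification and sequencing on an Illumina NextSeq500. Binding signal is the ratio of a hexamer's read frequency for a factor to its frequency for the tag-only sample.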

ELK1 = biological target: T2, ELK1 (Homo sapiens, UniProt P19419 1-428); conditions: protein: recombinant; tags: N-terminal GST; dsDNA, one strand shown
T2 sequence: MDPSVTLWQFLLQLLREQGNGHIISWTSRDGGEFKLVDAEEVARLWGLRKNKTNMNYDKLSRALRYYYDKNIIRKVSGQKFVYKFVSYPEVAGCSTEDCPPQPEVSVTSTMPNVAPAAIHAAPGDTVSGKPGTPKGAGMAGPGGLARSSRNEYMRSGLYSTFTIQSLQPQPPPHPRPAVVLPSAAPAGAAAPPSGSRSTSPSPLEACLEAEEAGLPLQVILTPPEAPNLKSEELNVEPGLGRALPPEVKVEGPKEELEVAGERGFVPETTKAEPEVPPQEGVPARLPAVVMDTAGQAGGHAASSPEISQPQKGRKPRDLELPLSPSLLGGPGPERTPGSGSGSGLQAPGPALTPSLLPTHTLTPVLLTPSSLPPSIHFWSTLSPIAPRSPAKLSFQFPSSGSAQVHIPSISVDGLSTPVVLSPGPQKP
Outline: as §1

GABPA = biological target: T3, GABPA (Homo sapiens, UniProt Q06546 1-454); conditions: protein: recombinant; tags: N-terminal GST; dsDNA, one strand shown
T3 sequence: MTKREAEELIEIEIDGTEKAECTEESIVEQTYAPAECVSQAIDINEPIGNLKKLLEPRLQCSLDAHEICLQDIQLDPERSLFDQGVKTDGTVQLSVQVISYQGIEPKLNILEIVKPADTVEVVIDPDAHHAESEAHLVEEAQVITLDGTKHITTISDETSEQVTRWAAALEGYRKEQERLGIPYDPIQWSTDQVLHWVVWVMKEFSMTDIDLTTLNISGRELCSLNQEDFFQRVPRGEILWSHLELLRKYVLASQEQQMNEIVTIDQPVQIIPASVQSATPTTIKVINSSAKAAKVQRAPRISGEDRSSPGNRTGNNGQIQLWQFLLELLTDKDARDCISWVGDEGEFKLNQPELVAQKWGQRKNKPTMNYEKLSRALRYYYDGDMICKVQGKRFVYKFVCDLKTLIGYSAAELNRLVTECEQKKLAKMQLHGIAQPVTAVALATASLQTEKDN
Outline: as §1

ERG = biological target: T4, ERG (Homo sapiens, UniProt P11308 1-479); conditions: protein: recombinant; tags: N-terminal GST; dsDNA, one strand shown
T4 sequence: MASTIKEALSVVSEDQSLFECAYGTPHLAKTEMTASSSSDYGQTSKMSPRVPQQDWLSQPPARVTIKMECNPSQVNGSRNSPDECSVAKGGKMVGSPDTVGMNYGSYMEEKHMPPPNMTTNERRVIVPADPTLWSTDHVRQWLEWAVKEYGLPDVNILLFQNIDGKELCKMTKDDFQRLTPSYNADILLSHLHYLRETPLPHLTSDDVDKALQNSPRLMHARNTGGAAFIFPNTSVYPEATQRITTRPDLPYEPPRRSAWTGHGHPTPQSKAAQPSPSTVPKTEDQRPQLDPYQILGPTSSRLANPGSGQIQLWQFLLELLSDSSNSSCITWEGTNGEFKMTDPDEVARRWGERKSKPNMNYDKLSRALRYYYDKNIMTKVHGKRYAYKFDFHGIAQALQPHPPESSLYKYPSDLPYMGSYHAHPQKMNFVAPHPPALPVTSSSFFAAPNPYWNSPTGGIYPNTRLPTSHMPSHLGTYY
Outline: as §1

ELF1 = ELF1 (Homo sapiens, UniProt P32519 1-619); conditions: protein: recombinant; tags: N-terminal GST; dsDNA, one strand shown
Chain of ELF1 (P32519 whole entry): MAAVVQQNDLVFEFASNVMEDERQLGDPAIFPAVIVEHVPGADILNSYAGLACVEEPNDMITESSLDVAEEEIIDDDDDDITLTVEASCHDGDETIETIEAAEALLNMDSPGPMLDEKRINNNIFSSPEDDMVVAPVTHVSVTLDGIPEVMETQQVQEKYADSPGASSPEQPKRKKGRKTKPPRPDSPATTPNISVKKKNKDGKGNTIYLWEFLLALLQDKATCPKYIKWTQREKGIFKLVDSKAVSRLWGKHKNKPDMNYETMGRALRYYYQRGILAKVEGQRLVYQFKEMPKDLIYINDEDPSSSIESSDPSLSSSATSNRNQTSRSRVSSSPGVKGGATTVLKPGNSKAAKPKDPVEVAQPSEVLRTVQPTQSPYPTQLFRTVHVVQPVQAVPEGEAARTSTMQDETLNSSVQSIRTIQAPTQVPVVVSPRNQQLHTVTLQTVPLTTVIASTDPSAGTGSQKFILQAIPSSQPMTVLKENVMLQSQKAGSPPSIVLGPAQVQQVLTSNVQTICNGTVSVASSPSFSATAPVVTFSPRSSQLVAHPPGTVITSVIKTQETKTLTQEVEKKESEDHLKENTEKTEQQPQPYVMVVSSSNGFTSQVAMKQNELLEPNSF
Outline: as §1

EHF = biological target: T5, EHF (Homo sapiens, UniProt Q9NZC4 1-300); conditions: protein: recombinant; tags: N-terminal GST; dsDNA, one strand shown
T5 sequence: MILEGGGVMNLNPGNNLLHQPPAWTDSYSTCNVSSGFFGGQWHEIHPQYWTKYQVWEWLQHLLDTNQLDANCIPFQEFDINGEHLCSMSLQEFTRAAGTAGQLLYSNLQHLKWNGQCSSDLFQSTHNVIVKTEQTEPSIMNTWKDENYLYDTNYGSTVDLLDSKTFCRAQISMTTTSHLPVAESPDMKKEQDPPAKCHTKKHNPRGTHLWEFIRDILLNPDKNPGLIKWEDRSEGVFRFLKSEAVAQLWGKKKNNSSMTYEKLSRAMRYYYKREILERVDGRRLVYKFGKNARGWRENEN
Outline: as §1

SPI1 = SPI1 (Homo sapiens, UniProt P17947 1-270); conditions: protein: recombinant; tags: N-terminal GST; dsDNA, one strand shown
Outline: as §1

SPIB = SPIB (Homo sapiens, UniProt Q01892 1-262); conditions: protein: recombinant; tags: N-terminal GST; dsDNA, one strand shown
Chain of SPIB (Q01892 whole entry): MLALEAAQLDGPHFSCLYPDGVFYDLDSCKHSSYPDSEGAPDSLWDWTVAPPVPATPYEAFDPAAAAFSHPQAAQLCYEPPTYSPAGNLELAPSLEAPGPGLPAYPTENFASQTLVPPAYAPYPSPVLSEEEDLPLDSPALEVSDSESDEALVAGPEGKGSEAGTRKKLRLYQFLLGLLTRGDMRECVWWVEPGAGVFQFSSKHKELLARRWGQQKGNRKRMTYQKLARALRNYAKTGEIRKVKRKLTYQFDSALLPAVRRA
Outline: as §1

ELK3 = biological target: T6, ELK3 (Homo sapiens, UniProt P41970 1-407); conditions: protein: recombinant; tags: N-terminal GST; dsDNA, one strand shown
T6 sequence: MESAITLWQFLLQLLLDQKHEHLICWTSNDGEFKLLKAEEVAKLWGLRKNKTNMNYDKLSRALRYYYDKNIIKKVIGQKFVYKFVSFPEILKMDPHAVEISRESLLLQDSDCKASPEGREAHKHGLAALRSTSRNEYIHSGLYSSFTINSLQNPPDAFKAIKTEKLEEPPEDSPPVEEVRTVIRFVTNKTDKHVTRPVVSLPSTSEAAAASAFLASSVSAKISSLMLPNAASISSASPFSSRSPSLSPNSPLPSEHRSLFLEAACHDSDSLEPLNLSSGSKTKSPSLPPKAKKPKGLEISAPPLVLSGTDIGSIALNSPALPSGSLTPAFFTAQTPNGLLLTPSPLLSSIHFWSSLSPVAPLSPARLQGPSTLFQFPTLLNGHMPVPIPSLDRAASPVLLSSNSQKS
Outline: as §1

FEV = biological target: T7, FEV (Homo sapiens, UniProt Q99581 1-238); conditions: protein: recombinant; tags: N-terminal GST; dsDNA, one strand shown
T7 sequence: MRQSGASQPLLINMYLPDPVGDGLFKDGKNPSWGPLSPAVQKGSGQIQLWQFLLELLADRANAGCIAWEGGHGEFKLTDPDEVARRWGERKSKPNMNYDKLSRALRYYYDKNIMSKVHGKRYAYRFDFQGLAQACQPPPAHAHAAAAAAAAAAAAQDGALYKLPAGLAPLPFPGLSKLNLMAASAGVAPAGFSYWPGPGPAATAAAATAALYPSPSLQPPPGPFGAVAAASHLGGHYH
Outline: as §1

ETV5 = ETV5 (Homo sapiens, UniProt P41161 1-510); conditions: protein: recombinant; tags: N-terminal GST; dsDNA, one strand shown
Chain of ETV5 (P41161 whole entry): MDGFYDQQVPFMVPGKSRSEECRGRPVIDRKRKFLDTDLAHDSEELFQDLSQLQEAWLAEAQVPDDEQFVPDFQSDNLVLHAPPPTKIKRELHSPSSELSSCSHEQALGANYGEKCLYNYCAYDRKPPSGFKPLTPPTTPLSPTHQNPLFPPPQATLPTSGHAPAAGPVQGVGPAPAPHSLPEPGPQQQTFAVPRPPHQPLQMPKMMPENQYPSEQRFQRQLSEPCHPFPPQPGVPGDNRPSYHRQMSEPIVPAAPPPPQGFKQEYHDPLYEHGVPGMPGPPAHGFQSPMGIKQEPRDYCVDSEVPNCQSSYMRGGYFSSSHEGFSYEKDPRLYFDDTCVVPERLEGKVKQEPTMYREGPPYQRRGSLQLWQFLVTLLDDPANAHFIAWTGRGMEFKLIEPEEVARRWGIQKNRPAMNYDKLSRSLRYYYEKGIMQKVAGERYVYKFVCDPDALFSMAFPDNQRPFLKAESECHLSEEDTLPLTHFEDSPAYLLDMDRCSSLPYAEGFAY
Outline: as §1

HSF1 = HSF1 (Homo sapiens, UniProt Q00613 1-529); conditions: protein: recombinant; tags: N-terminal GST; chain copies: 3; dsDNA, one strand shown
Chain of HSF1 (Q00613 whole entry): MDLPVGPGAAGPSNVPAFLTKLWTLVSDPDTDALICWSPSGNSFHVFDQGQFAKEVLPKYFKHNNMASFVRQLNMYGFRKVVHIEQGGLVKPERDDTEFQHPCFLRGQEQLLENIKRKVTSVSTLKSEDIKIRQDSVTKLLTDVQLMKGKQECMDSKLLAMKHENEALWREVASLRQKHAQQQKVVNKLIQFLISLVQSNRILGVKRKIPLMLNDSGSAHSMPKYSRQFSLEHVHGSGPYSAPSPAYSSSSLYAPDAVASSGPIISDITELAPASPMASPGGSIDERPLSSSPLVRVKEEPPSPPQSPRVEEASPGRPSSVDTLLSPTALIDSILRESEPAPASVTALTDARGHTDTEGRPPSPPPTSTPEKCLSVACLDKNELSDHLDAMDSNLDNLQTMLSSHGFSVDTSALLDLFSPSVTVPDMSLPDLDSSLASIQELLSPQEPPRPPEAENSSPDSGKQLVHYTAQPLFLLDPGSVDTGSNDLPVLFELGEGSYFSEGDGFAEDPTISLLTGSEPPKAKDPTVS
Outline: as §1

SPIC = biological target: T8, SPIC (Homo sapiens, UniProt Q8N5J4 1-248); conditions: protein: recombinant; tags: N-terminal GST; dsDNA, one strand shown
T8 sequence: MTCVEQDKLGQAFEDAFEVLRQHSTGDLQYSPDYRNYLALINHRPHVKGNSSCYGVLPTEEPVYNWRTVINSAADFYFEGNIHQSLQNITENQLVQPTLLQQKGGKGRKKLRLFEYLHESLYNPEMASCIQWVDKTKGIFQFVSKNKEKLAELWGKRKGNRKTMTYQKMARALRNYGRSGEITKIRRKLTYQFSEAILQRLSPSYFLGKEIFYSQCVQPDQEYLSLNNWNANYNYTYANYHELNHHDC
Outline: as §1

ELF4 = ELF4 (Homo sapiens, UniProt Q99607 1-663); conditions: protein: recombinant; tags: N-terminal GST; dsDNA, one strand shown
Chain of ELF4 (Q99607 whole entry): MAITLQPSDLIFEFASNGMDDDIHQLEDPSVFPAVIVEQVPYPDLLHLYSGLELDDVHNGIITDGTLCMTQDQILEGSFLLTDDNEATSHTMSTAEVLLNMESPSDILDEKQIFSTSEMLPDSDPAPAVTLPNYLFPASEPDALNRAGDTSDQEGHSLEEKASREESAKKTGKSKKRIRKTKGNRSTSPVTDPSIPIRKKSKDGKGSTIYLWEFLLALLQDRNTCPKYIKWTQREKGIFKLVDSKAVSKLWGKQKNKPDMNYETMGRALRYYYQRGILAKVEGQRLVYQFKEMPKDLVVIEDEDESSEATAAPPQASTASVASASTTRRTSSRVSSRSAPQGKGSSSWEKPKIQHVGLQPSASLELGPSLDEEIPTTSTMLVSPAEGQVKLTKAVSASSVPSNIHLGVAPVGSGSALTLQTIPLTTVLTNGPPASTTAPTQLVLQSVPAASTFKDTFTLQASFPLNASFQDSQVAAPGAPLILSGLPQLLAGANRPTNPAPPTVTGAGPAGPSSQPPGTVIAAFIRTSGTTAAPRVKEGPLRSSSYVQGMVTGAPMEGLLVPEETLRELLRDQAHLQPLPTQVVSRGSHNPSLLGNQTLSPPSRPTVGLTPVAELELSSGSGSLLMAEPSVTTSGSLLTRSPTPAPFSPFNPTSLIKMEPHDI
Outline: as §1

ELK4 = biological target: T9, ELK4 (Homo sapiens, UniProt P28324-2 1-405); conditions: protein: recombinant; tags: N-terminal GST; dsDNA, one strand shown
T9 sequence: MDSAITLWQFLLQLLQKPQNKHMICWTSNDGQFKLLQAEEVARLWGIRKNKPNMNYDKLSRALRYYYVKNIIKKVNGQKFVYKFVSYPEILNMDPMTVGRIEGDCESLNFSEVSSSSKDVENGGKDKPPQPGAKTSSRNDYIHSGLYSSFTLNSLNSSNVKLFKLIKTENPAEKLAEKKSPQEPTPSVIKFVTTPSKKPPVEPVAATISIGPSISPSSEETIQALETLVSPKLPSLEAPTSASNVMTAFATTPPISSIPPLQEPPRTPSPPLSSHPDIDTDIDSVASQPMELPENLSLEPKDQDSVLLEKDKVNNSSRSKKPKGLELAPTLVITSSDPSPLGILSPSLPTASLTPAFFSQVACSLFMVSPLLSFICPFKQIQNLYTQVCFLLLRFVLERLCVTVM
Outline: as §1

ETV2 = biological target: T10, ETV2 (Homo sapiens, UniProt O00321 1-342); conditions: protein: recombinant; tags: N-terminal GST; dsDNA, one strand shown
T10 sequence: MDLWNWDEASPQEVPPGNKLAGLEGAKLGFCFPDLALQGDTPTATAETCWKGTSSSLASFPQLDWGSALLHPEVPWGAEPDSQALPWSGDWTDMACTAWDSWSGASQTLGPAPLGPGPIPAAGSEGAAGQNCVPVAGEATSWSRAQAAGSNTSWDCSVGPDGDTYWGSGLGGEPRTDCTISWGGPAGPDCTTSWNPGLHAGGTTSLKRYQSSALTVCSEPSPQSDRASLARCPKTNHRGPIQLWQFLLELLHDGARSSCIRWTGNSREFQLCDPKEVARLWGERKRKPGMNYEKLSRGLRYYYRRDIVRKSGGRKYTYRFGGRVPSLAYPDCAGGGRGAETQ
Outline: as §1

ELF3 = biological target: T11, ELF3 (Homo sapiens, UniProt P78545 1-371); conditions: protein: recombinant; tags: N-terminal GST; dsDNA, one strand shown
T11 sequence: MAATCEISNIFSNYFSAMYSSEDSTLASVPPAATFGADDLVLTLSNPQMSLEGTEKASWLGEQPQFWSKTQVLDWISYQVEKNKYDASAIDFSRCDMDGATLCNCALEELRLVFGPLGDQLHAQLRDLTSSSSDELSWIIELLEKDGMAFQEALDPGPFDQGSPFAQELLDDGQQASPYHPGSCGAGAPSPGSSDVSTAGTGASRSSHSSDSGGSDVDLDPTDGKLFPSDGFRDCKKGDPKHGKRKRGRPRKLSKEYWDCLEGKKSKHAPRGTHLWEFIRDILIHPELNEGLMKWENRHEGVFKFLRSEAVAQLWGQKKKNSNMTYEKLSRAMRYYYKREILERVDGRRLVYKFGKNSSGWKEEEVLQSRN
Outline: as §1

CRX = CRX (Homo sapiens, UniProt O43186 1-299); conditions: protein: recombinant; tags: N-terminal GST; dsDNA, one strand shown
Chain of CRX (O43186 whole entry): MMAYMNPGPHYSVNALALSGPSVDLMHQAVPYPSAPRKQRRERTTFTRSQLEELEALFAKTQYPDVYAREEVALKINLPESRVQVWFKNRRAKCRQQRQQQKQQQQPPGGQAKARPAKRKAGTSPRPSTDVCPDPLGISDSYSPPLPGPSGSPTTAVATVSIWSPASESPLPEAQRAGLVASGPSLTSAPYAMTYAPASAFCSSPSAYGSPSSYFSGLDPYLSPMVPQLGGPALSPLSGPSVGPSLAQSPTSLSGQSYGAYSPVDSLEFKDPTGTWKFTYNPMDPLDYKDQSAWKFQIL
Outline: as §1

ETV1 = ETV1 (Homo sapiens, UniProt P50549 1-477); conditions: protein: recombinant; tags: N-terminal GST; dsDNA, one strand shown
Chain of ETV1 (P50549 whole entry): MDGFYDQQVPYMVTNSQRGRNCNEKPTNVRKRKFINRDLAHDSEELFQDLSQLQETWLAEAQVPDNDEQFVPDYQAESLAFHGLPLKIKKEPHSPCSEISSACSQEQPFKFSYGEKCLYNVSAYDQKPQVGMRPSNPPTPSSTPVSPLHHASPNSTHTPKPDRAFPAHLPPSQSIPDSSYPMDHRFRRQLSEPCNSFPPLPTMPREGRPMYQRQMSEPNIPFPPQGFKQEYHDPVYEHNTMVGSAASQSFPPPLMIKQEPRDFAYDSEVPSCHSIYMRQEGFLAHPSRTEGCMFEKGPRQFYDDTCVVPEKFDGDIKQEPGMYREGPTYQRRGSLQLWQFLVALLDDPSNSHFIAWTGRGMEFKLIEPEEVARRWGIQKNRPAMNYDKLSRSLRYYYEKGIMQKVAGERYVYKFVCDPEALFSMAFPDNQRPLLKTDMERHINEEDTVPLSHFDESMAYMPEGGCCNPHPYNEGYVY
Outline: as §1

AATGAA was tested, and the binding signal (FLI1) was 1.11 fold enrichment (6-mer frequency, TF over GST control), the binding signal (ELK1) was 1.1 fold enrichment (6-mer frequency, TF over GST control) and the binding signal (GABPA) was 1.22 fold enrichment (6-mer frequency, TF over GST control). The binding signal (ERG) was 1.21 fold enrichment (6-mer frequency, TF over GST control), the binding signal (ELF1) was 1.15 fold enrichment (6-mer frequency, TF over GST control) and the binding signal (EHF) was 1.18 fold enrichment (6-mer frequency, TF over GST control). For the same sequence, the binding signal (SPI1) was 1.24 fold enrichment (6-mer frequency, TF over GST control), the binding signal (SPIB) was 1.2 fold enrichment (6-mer frequency, TF over GST control) and the binding signal (ELK3) was 1.26 fold enrichment (6-mer frequency, TF over GST control). The binding signal (FEV) was 1.11 fold enrichment (6-mer frequency, TF over GST control), the binding signal (ETV5) was 1.16 fold enrichment (6-mer frequency, TF over GST control) and the binding signal (HSF1) was 1.12 fold enrichment (6-mer frequency, TF over GST control). For the same sequence, the binding signal (SPIC) was 1.26 fold enrichment (6-mer frequency, TF over GST control), the binding signal (ELF4) was 1.2 fold enrichment (6-mer frequency, TF over GST control) and the binding signal (ELK4) was 1.24 fold enrichment (6-mer frequency, TF over GST control). For the same sequence, the binding signal (ETV2) was 1.08 fold enrichment (6-mer frequency, TF over GST control), the binding signal (ELF3) was 1.24 fold enrichment (6-mer frequency, TF over GST control) and the binding signal (CRX) was 1.03 fold enrichment (6-mer frequency, TF over GST control). The binding signal (ETV1) was 1.17 fold enrichment (6-mer frequency, TF over GST control).

— publication PMC7862700, “An all-to-all approach to the identification of sequence-specific readers for epigenetic DNA modifications on cytosine”
